Screening results from PubChem.
FBPA coupling cs – qHTS Assay for Inhibitors of Fructose-1,6-bisphosphate Aldolase from Giardia Lamblia: Coupling assay counterscreen | coupling enzyme system counterscreen, AmpLite Red fluorescence | 0.67% of 290,000 active | activity change, negative = inhibition, % at 58.2 µM, hits read low; in the data active means activity change below about -30%; further: on the % scale 0 is the no-effect control and ±100 the full control effect
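Counterscreen lacking aldolase: glyceraldehyde-3-phosphate coupling-enzyme reagent preincubated 10 min at RT with compound (at 57.5 uM final), then substrate/coupling system with AmpLite Red added; fluorescence read at 525/598 nm after 20 min RT.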
HTT aggregate – qHTS Multiplex Assay to Identify Dual Action Probes in a Cell Model of Huntington: Aggregate Formation (GFP); PC12 HttQ103-GFP aggregates, Acumen cytometry, 40 h; Potency, µM (series often up to 46.1 µM), for inactives: at the highest dose activity change, negative = inhibition, hits mostly inhibitors; 1.1% of 220,000 active; further: potency means the concentration at half of the fitted maximal effect; on the % scale 0 is the no-effect control and ±100 the full control effect; nearly all actives have a fitted effect of over 60% in size
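Quantitative HTS on tebufenozide-induced (100 nM) PC12 cells stably expressing polyQ103 Huntingtin exon 1–GFP. Reduction of bright GFP aggregates, detected by laser scanning cytometry after lysis, identified actives across the titration.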
RGS12 GoLoco inh – qHTS Assay for Inhibitors of RGS12 GoLoco Motif Activity (Red Fluorophore); Guanine nucleotide-binding protein G(i) subunit alpha-1 (Homo sapiens), P63096; Gai1:RGS12 GoLoco peptide FP, rhodamine, 10 min; Potency, µM (series often up to 61.6 µM), without a hit: top-dose activity, negative = inhibition, most hits filed as inhibitors; 0.44% of 230,000 active; AID 880, 2007; active means well fitted inhibition curve with a large enough effect, not every such curve was filed as active; inactive means no such curve, though single readings can be large or run the other way; further: potency means the concentration at half of the fitted maximal effect; on the % scale 0 is the no-effect control and ±100 the full control effect; nearly all actives have a fitted effect of over 30% in size
HTT cytoprotect – qHTS Multiplex Assay to Identify Dual Action Probes in a Cell Model of Huntington: Cytoprotection (ATP). PC12 HTT-Q103 induced, cytoprotection, ATP luminescence, 40 h. Potency, µM (series often up to 56.4 µM), for inactives: cytoprotection (ATP increase), most hits filed as activators. 0.14% of 230,000 active; further: potency means the concentration at half of the fitted maximal effect; % of control where 0% means no effect; nearly all actives have a fitted effect of over 45% in size
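Compounds added alongside 100 nM tebufenozide, which induces toxic Q103 huntingtin exon 1-GFP in stable PC12 cells; surviving cells quantified by luminescent ATP measurement. Medium: phenol red-free DMEM, 5% equine and 5% calf serum.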
VDR inh – Inhibitors of the vitamin D receptor (VDR): qHTS | Vitamin D3 receptor (Homo sapiens), P11473 | VDR-SRC2-3 peptide fluorescence polarization, 2 h | Potency, µM, inactives show max response, negative = inhibition, most hits filed as inhibitors | 0.93% of 400,000 active; further: potency means the concentration at half of the fitted maximal effect; on the % scale 0 is the no-effect control and ±100 the full control effect
Target sequence (P11473 whole entry, looked up): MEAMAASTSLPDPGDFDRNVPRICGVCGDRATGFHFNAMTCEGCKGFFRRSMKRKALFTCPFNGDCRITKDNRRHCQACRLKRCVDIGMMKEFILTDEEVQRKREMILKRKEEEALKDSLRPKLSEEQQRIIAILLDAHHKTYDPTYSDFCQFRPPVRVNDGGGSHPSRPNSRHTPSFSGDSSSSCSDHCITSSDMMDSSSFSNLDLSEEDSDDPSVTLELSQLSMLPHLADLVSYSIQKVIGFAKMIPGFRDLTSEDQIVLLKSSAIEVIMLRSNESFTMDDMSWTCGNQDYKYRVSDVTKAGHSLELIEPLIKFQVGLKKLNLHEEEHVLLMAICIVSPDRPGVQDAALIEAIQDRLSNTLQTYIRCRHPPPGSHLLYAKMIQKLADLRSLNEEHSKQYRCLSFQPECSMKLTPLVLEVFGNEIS
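Inhibition of the VDR/SRC2-3 peptide interaction is quantified by fluorescence polarization. Compounds (23 nl, pintool) incubate with the reagents for 2 hours at ambient room temperature.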
JMJD2E inh – qHTS Assay for Inhibitors of Human Jumonji Domain Containing 2E (JMJD2E) | Lysine-specific demethylase 4E (Homo sapiens), B2RXH2 | JMJD2E catalytic domain, FDH-coupled NADH fluorescence (FDH is formaldehyde dehydrogenase) | Potency, µM (titrated, usually from 57.1 µM), inactives show top-dose activity change, negative = inhibition, most hits filed as inhibitors | 1.6% of 230,000 active | AID 2147, 2009; active means well fitted inhibition curve with a large enough effect, not every such curve was filed as active; inconclusive means small, poorly fitted or top-dose-only effect, or another doubt; inactive means no such curve, though single readings can be large or run the other way;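 further: potency means the concentration at half of the fitted maximal effect; 0% = wells with enzyme and -100% = buffer wells without enzyme; nearly all actives have a fitted effect of over 50% in size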
Numbers without * were called inactive; u = inconclusive; x = not tested or not shown; [ ] = remark or other dose. An excerpt weighted towards active compounds, which were near 2.3% of everything screened. Unless noted, the call rests on the fitted dose curve; in most records, active means well fitted curve in the direction sought with a large enough effect; inconclusive means small, poorly fitted or top-dose-only effect, or another doubt; inactive means no such curve, though single readings can be large; an effect the other way counts as inactive or inconclusive.

SMILES	FBPA coupling cs	HTT aggregate	RGS12 GoLoco inh	HTT cytoprotect	VDR inh	JMJD2E inh
Cc1ccc(C(=O)CSc2ccccn2)cc1	5	9%	7%	5%	79µM*	u
Oc1ccc2ccccc2c1C=NCc1cn2ccsc2n1	-35*	4%	11%	5%[10 µM]	9%	u
O=C(O[C@@H]1Cc2c(O)cc(O)cc2OC1c1ccc(O)c(O)c1)c1cc(O)c(O)c(O)c1 (some centres undefined)	-2	x	2%	x	u	7.1µM*
O=C(Nc1ccc(-c2csc(Nc3cccc(C(F)(F)F)c3)n2)cc1)c1ccccc1	0	-12%[9.22 µM]	6%	16%[10 µM]	2%	u
CC(=O)Nc1sc(NC(=O)c2ccccc2)nc1-c1cccs1	2	-9%	-2%	-35%[10 µM]	-10%	18%
COc1cc(C(=O)Oc2cc(C)cc(C)c2)cc(OC)c1OC	1	-8%	-17%	23%[10 µM]	14%	6%
COc1ccccc1CNC(=O)c1cnn2c(C)c(Cc3ccc(F)cc3)c(C)nc12	x	x	x	x	3%	x
O=C(N/N=C/c1cccnc1)c1ccc(NC(=O)c2ccccc2Cl)cc1	-2	x	x	x	6%	x
NC(=O)NC(=O)COC(=O)/C=C/c1cccc(Br)c1	1	3%	3%	7%	-15%	-8%
O=C(O)/C(=C/c1ccco1)c1ccccc1	-6	17%	5%	x	x	-6%
O=C(CCC(=O)Nc1ccc(Br)cc1)N/N=C/c1ccccc1F	1	x	x	x	13%	x
CC(C)(CO)N=C1NS(=O)(=O)c2cc([N+](=O)[O-])ccc21	-6	10µM*	2%	x	-1%	2%
CCN(CC)c1ccc(C=Nc2ccc(C)cc2)c(O)c1	-16	-13%	15%	24%[1.9 µM]	-1%	-5%
O=C(O)COc1ccc(OCCNC[C@H](O)COc2ccccc2)cc1	x	x	-1%	-10%	-1%	x
O=C(COC(=O)c1ccc([N+](=O)[O-])s1)Nc1ncc(C(F)(F)F)cc1Cl	-12	-1%	54%	22%[1.9 µM]	-18%	20µM*
COc1ccc(C(=O)/C=C/c2ccccc2)c(O)c1	0	19%	1%	17%	u	4%
CN(C)CCCN(C(=O)CCc1ccccc1)c1nc2c(F)cccc2s1	0	19%	13%	2%[10 µM]	-11%	0%
O=c1oc2c3c4c(cc2cc1-c1nc2ccccc2[nH]1)CCCN4CCC3	x	x	x	-44%	x	x
COc1ccc(OC)c(C2/C(=C(/O)c3cnn(-c4ccccc4)c3C)C(=O)C(=O)N2CCN(C)C)c1 (centres undefined)	0	10µM*	1%	-14%	-6%	u
O=C1COc2ccc(N3C(=O)C=CC3=O)cc2N1	5	2%[9.22 µM]	-24%	-23%	x	1%
Cc1ccc(C)c(N2CCN(CCCNC(=O)Cn3cccc3C(=O)c3ccccc3C)CC2)c1	0	16µM*	8%	-52%	-3%	-14%
COC(=O)[C@@]1(Cc2ccc(F)cc2)[C@H]2c3cc(C(=O)N4CCCC4)n(Cc4cc(F)cc5c4OCOC5)c3C[C@H]2CN1C(=O)c1ccccc1	0	x	-4%	-57%	x	u
CCN(CCO)c1nc(NCc2ccccc2)c2cnn(C)c2n1	-3	x	x	x	4%	x
CCN(CC)S(=O)(=O)c1ccc(Oc2cccc(C(C)=O)c2)nc1	0	5.6µM*	-9%	7%	1%	13%
Cc1ccc(C)c(-n2nnc(-c3nc(-c4ccc(Cl)cc4)no3)c2N)c1	x	x	x	x	9%	x
Cc1ccccc1Nc1c(-c2ccc(Cl)s2)nc2ccccn12	x	x	x	x	-9%	x
